Molecules are shown by their SMILES. Inconclusive results are not listed. A number with no mark means an inactive call. Active and inactive are the calls of the source.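 How the source made its calls: active means compounds whose potency, the dose giving half inhibition, is below 20 µM; inconclusive means compounds meeting neither the active nor the inactive rule; inactive means potency over 20 µM or below 50% inhibition when unfitted.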

For this test, the target named is Integrin alpha-IIb (Homo sapiens) (UniProt P08514). Put plainly: Platelet Adhesion Secondary Assay for Inhibitors of Platelet Integrin alphallb-beta3. Conditions: human platelet adhesion to fibrinogen, calcein fluorescence; inhibition: at 30 µM, hits give high values. The source says: NIH Molecular Libraries Probe Production Network [MLPCN] NIH Chemical Genomics Center [NCGC] MLPCN Grant: 1 R03 MH083257-01 Assay Provider: Barry Coller, Rockefeller University NCGC Assay Overview: The alphaIIbbeta3 receptor plays a vital role in hemostasis and thrombosis, where receptor deficiency causes the hemorrhagic disorder, Glanzmann thrombasthenia, and uncontrolled receptor activation causes thrombosis and blood vessel occlusion. Small molecule inhibitors of alphaIIbbeta3, tirofiban and eptifibatide, have undesirable side effects thought to arise from conformational changes in alphaIIbbeta3. These changes transiently activate the receptor to cause spontaneous platelet aggregation and thrombus formation. […] This secondary assay measures the binding of human plates to fibrinogen, an extracellular matrix protein (Blue et al., 2008). Platelets were loaded with a fluorescent dye, calcein, and added to fibrinogen-coated plates. Following incubation, unbound platelets were removed by washing and bound platelets were detected by measuring fluorescence intensity. Inhibitors of alphaIIbbeta3 block platelet binding to fibrinogen and result in a decrease in fluorescence intensity.
Chain of Integrin alpha-IIb (Homo sapiens) (P08514 whole entry, looked up): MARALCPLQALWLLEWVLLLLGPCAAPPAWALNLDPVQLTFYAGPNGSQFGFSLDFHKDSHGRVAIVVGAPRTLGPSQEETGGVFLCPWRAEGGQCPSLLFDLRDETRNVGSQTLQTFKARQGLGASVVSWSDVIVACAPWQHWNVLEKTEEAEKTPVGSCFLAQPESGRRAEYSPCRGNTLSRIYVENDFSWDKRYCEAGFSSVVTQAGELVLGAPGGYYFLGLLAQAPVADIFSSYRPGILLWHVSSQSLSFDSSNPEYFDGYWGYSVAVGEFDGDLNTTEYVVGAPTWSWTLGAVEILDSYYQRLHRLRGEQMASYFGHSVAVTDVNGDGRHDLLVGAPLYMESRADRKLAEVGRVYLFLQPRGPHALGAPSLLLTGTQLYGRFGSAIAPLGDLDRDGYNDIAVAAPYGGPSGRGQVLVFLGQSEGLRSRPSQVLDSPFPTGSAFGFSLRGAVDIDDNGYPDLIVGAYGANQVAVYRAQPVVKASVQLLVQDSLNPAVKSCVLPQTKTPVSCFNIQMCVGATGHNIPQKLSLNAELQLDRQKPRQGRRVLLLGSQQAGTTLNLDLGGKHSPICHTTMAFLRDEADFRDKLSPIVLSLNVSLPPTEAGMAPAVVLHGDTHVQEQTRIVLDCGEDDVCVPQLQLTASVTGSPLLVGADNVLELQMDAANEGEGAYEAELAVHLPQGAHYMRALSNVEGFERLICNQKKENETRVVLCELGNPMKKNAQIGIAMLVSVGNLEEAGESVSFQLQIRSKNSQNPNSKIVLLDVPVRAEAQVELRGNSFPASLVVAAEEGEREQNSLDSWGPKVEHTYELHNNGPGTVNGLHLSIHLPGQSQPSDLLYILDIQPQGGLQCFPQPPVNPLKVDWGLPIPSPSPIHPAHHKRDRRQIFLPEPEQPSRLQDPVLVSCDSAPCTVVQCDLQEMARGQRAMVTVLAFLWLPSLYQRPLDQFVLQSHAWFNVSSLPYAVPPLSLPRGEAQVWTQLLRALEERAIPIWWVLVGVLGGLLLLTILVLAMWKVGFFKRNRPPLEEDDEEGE
NCGC Assay Protocol Summary: Human fibrinogen (50 ug/mL) in Tris/saline (100 mM NaCl, 50 mM Tris/HCl, pH 7.4; American Diagnostica, Stamford, CT) was added to black, clear-bottom, untreated polystyrene, nonsterile 384-well microtiter plate wells (Corning no. 3711; Acton, MA) using a peristaltic microplate dispenser (WellMate; Matrix, Hudson, NH). After incubating at 22 C for 1 hour, plates were washed 4 times with Tris/saline using an automated plate washer (ELX405; Bio-Tek, Winooski, VT), and wells were then blocked with HBMT (138 mM NaCl, 12 mM NaHCO3, 10 mM HEPES, 2.7 mM KCl, 0.4 mM NaH2PO4, 0.1% glucose, 0.35% BSA, pH 7.4) for at least 1 hour. After 2 additional washes, 15 uL HBMT was allowed to remain in each well. Compounds were added to the wells with a liquid handling robot (MiniTrak V; PerkinElmer, Wellesley, MA) using a pin tool (VP Scientific, San Diego, CA) that added 0.1 uL compound in DMSO. Fifteen microliters 5E11/L calcein-labeled platelets were then added (2.5E11/L final concentration). After 1 hour of adhesion, wells were washed 4 times with HBMT-CaCl2/MgCl2 and the plates were read by an Envision (Perkin Elmer) to detect calcein fluorescence (490 nm excitation and 515 nm emission). Positive controls consisted of wells containing platelets without compounds. Negative controls were wells containing platelets and known inhibitors of alphaIIbbeta3, including mAbs 7E3 and 10E5, and EDTA. Reference Blue R, Murcia M, Karan C, Jirouskova M, and Coller BS. Application of high-throughput screening to identify a novel alphaIIb-specific small- molecule inhibitor of alphaIIbbeta3-mediated platelet interaction with fibrinogen. Blood. 2008, 111(3):1248-56
Usually inhibition stands for the drop in the measured response relative to a control, in per cent. With `Cc1noc(C)c1-c1cccc(-c2nn3c(=O)cc(N4CCNCC4)nc3s2)c1`, the inhibition is 26%.
For the compound `C[C@H](N)C(=O)Nc1cccc(-c2nn3c(=O)cc(N4CCNCC4)nc3s2)c1`, the Potency is 8200 nM (active).
As to `Nc1ncc(-c2cccc(-c3nn4c(=O)cc(N5CCNCC5)nc4s3)c2)cn1`, the Potency is 3500 nM (active).
Still for that read-out and setting: under `NCC(=O)Nc1cccc(-c2nn3c(=O)cc(N4CCNCC4)nc3s2)c1` stands 1100 nM (active).
For `O=C(O)c1ccc(-c2nn3c(=O)cc(N4CCNCC4)nc3s2)cc1`, the inhibition is 48%.
As to `CC(C)(C)c1nn2c(=O)cc(N3CCNCC3)nc2s1`, the inhibition is 21%.
In the case of `O=C(O)c1cccc(-c2cccc(-c3nn4c(=O)cc(N5CCNCC5)nc4s3)c2)c1`, the Potency was 460 nM (active).
On to `O=C(Nc1cccc(-c2nn3c(=O)cc(N4CCNCC4)nc3s2)c1)c1ccon1`, for which the inhibition is 32%.
Turning to `NC(=O)c1ccc(-c2cccc(-c3nn4c(=O)cc(N5CCNCC5)nc4s3)c2)cc1`, the Potency is 855 nM (active).
As to `CNCC(=O)Nc1cccc(-c2nn3c(=O)cc(N4CCNCC4)nc3s2)c1`, the inhibition is 24%.
Still for that read-out and setting: under `CCc1nn2c(=O)cc(NC3CNC3)nc2s1` stands 23%; under `CCc1nn2c(=O)cc(-c3ccncc3)nc2s1`, 25%.
Regarding `O=C(O)c1cc(-c2cccc(-c3nn4c(=O)cc(N5CCNCC5)nc4s3)c2)cs1`, the Potency was 2400 nM (active).
In the case of `COCc1nn2c(=O)cc(N3CCNCC3)nc2s1`, the inhibition is 18%.
Regarding `CCc1nn2c(=O)cc(N3C(C)CNCC3C)nc2s1` (stereo not given), the inhibition was 27%.

The values are drawn from PubChem BioAssay AID2634 (National Center for Advancing Translational Sciences (NCATS), 2010).
